# KDM5B inhibitor = Primary screen for KDM5B Histone Demethylases FDH-coupled qHTS | Lysine-specific demethylase 5B (Homo sapiens), Q9UGL1 | 220,000 compounds, 2.6% hits | KDM5B demethylase, FDH-coupled NADH fluorescence (FDH is formaldehyde dehydrogenase) | Potency, µM (top dose mostly 57.7 µM), hits mostly inhibitors; active means well fitted inhibition curve with a large enough effect; further: 0% is about no effect; nearly all actives have a fitted effect of over 70% in size
# Target sequence (Q9UGL1 whole entry, looked up): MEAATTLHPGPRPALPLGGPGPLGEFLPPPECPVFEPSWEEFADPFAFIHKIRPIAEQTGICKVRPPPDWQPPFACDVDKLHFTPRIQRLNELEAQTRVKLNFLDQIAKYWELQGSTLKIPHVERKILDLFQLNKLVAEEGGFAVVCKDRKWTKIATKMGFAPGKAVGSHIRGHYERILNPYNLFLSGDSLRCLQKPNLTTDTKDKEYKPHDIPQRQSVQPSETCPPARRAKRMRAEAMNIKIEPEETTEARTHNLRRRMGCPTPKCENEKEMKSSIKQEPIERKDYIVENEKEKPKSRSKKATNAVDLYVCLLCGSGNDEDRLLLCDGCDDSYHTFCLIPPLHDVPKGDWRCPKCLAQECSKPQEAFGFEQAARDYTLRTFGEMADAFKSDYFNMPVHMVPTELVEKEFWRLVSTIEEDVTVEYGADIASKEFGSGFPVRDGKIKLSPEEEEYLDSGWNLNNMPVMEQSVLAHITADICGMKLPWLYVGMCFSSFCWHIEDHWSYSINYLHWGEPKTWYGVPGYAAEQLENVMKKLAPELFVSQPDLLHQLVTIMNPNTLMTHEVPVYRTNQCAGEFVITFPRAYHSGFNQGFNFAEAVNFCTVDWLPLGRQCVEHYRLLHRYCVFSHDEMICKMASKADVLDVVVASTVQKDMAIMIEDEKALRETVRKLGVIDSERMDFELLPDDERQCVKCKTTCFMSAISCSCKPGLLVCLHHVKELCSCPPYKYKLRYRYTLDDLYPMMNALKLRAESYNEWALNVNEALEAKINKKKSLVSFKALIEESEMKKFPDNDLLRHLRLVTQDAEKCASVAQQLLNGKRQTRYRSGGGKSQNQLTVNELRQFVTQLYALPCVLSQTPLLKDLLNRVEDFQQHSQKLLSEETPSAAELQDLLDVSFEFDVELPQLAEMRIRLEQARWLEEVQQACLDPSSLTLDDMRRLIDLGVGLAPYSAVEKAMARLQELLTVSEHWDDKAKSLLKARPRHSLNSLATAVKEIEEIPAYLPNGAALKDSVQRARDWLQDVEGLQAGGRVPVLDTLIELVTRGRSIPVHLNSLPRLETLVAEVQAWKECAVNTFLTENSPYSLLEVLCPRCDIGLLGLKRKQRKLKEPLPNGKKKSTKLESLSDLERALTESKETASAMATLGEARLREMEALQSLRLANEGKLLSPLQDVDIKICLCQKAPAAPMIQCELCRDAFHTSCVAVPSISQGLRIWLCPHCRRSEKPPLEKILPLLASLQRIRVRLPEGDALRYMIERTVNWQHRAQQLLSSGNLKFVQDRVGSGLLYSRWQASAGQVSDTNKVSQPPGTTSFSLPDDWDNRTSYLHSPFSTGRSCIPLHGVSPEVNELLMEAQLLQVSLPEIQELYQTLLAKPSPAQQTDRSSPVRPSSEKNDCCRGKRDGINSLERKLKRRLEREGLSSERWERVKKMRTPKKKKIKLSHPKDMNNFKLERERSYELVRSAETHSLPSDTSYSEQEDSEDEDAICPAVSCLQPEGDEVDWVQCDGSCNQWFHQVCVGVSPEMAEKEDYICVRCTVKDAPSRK
#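 Coupled FDH/NAD⁺ fluorescence readout. KDM5BΔAP 200 nM final; compound titration, 10 min RT preincubation; substrate mix 12.5 µM H3K4me3, 25 µM 2-OG, 50 µM Fe(II), 100 µM ascorbate, 0.25 mM NAD⁺, 0.25 U/mL FDH; ΔRFU over 30 min.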
# * hit, by the source's call; i = inactive. The full list was thinned out, with hits kept by preference. Potency means the concentration at half of the fitted maximal effect.
SMILES,KDM5B inhibitor
O=C(NCc1ccc2c(c1)OCO2)c1ccc(-c2ccc(N3CCSCC3)nc2)cc1,28.2µM*
Cc1ccccc1C(=O)N1C2CCCC1CC(=O)C2,i
CN1CC(=O)N(C2CCCNC2)Cc2c1ncnc2N1CCc2ccccc2C1 (stereo unspecified),50.1µM*
CCN(C)C(=O)C(C)N1CCc2onc(C(c3ccccc3)c3ccccc3)c2C1 (stereo unspecified),i
O=C(c1cccc2nccnc12)N1CCOC(C(F)(F)F)C1 (stereo unspecified),i
COc1cc(/C=N/OCc2cccc(C(F)(F)F)c2)ccc1OCc1ccc(Cl)cc1,i
COc1ccc(OC)c(C(O)Cn2ccn3nc(-c4cccs4)cc3c2=O)c1 (stereo unspecified),i
O=C(c1ccccc1)N1Cc2ccccc2CC2(CCCCN2Cc2ccncc2)C1 (stereo unspecified),i
COc1ccccc1C(=O)NCCn1ccn2nc(-c3ccc(C)c(C)c3)cc2c1=O,28.2µM*
COc1cc(OC)cc(-c2onc(C)c2C(=O)NC2Cc3ccccc3C2)c1,i
Cc1nn(C)c2sc(C(=O)N3CCN(S(=O)(=O)c4ccc(F)cc4)CC3)cc12,i
Cc1ccccc1C(=O)N1CCCC(c2nc3ccccc3[nH]2)C1 (stereo unspecified),i
CN(C)C(=O)c1nc(-c2ccc(Cl)cc2)c2ccccn12,8.91µM*
CS(=O)(=O)N1CC2(CCN(C3CCCCC3)C2)Cc2ccccc21 (stereo unspecified),i
Cn1nc(C(=O)NCc2ccc(CN3CCCC3)cc2)c2ccccc2c1=O,i
COc1ccccc1C(C(=O)O)N1CCC(OCc2cccnc2)CC1 (stereo unspecified),i
CCNc1ncc(-c2nc3cc(S(=O)(=O)NC(C)C)ccc3n2C(C)C)cn1,28.2µM*
CN1CCC2(C1)CN(Cc1ccccc1)c1ccc(C(=O)NCC3CC3)cc12 (stereo unspecified),35.5µM*
Cc1ccc(S(=O)(=O)N(CC(=O)N2CCc3ccccc3C2)Cc2cccc(C)c2)cc1,i
CCC1CCCCN1C(=O)CN1C(=O)N(c2ccc(F)cc2)S(=O)(=O)c2ccccc21 (stereo unspecified),i
CCN(Cc1ccc2c(c1)OCO2)C(=O)NC(c1ccc2c(c1)OCCCO2)C(C)C (stereo unspecified),i
COc1ccc(CNC(=O)C[C@@H]2c3nc(NC(=O)c4cccs4)sc3C[C@@H]3[C@](C)(CO)[C@H](O)CC[C@]32C)cc1,25.1µM*
COc1ccc(-c2cc(C(=O)O)c3cc(C(C)C)ccc3n2)cc1,i
COc1ccccc1CNC(=O)c1cc2n(n1)CC(c1ccc(Cl)cc1)OC2 (stereo unspecified),i
CN1CCN(C(=O)C2CCCN(C3CCN(c4cc(C#N)ccn4)CC3)C2)CC1 (stereo unspecified),28.2µM*
SMILES,KDM5B inhibitor
COc1cccc(CN2CCCCCCNC(=O)[C@@H]3C[C@@H](C(=O)NCCc4cnc[nH]4)C[C@@H]32)c1,i
CCN(Cc1cccs1)C(=O)c1ccc(NS(C)(=O)=O)cc1,i
CC(C)c1ccc(Nc2nnc(SCC(=O)NC(C)(C)C)s2)cc1,i
CC(NC(=O)c1n[nH]c(=O)c2ccccc12)c1ccc2ccccc2c1 (stereo unspecified),i
NC(=O)CN1CCC(C(=O)NCCCc2csc(N)n2)CC1,i
Cc1ccc(-c2nn(CC(=O)N3CCCC3)c(=O)c3ccccc23)cc1,i
CC(CCc1ccccc1)NC(=O)C1CCCO1 (stereo unspecified),i
Brc1ccc(-c2csc(NC3CC3)n2)cc1,i
CCN1CC2(CCN(C(=O)c3cccc(Cn4cccn4)c3)CC2)OC1=O,i
CN1CC(=O)N(C2CCC2)Cc2c1ncnc2N1CCN(c2ncccn2)CC1,i
C#CCNC(=O)c1nc(-c2cccc(C(F)(F)F)c2)c2cnccn12,31.6µM*
CC(OC(=O)/C=C/c1cccc2cccnc12)C(=O)NC(C)(C)C (stereo unspecified),i
CCCn1c(C)cc(C(=O)CSc2nnc(-c3ccncc3)n2-c2ccccc2)c1C,i
CSc1ccccc1NC(=O)c1ccc(F)c(F)c1,i
CC(=O)NC(Cc1c[nH]c2ccccc12)C(=O)N1CCN(S(=O)(=O)c2ccc(F)cc2)CC1 (stereo unspecified),i
COc1cccc(-c2cc(C3CCN(C(=O)Nc4cc(C)cc(C)c4)CC3)[nH]n2)c1,i
O=C(NCCSC1CCCC1)c1ccsc1,i
C=CCn1c(SCC(=O)c2ccccc2)nc2c1c(=O)n(C)c(=O)n2C,i
COc1ccccc1N(C)S(=O)(=O)c1ccc(C(=O)Nc2c(C)cccc2C(C)C)cc1,i
O=C(Nc1c(-c2ccc(F)cc2)nc2sccn12)c1cccc(S(=O)(=O)N2CCOCC2)c1,i
c1ccc(CN2CCn3c(nnc3C3CCCNC3)C2)cc1 (stereo unspecified),i
CC(C)NC(=O)c1cc(Cl)ccc1Cl,i
Cc1[nH]c2ccc(Cl)cc2c1C,i
Cc1cccc(OCC(=O)NC2CCc3ccccc32)c1C (stereo unspecified),i
COC(=O)C(CC(C)C)NC(=O)CC(c1ccccc1)c1ccccc1 (stereo unspecified),i
SMILES,KDM5B inhibitor
O=C(Cc1ccc2c(c1)OCO2)N1CCNc2cnc(Nc3cccc(F)c3)nc2C1,31.6µM*
O=C([C@@H]1C[C@H](Oc2ccccc2)CN1C(=O)c1cc2ccccc2[nH]1)N1CCCC1,25.1µM*
COc1ccc(Cc2nc3nccc(-c4ccccc4)n3n2)cc1,i
CCOc1cccc2cc(S(=O)(=O)c3cccc(Cl)c3)c(=O)oc12,i
CCc1noc(-c2cn(C3CCN(C(=O)c4cccc(F)c4)CC3)nn2)n1,i
COc1cc(C(=O)OCC(=O)NC2CCC(C)CC2)cc(Cl)c1OC (stereo unspecified),i
Cn1nc(C(=O)N2CCc3nc4cc[nH]n4c(=O)c3C2)c2ccccc21,31.6µM*
CC(=O)Nc1cccc(-c2ccc3ncn(-c4ccc(F)cc4F)c(=O)c3n2)c1,i
CCc1ccc2oc(C(=O)Oc3ccc(C#N)cc3)c(C)c2c1,i
O=C(Nc1ccc(S(=O)(=O)N2CCCCCC2)cc1)c1csnn1,i
Cc1ccc(C(=O)CC(Nc2ccc(Cl)cc2)c2ccccc2)cc1 (stereo unspecified),i
O=C(COc1ccc(Cl)c(Cl)c1)Nc1ccc2[nH]ncc2c1,i
CN(C)Cc1ccc(CNC(=O)CCc2ncc(-c3ccc(F)cc3)o2)cc1,i
O=C(Nc1ccccc1Cl)C1CCN(c2ncnc3nc[nH]c23)CC1,i
CN1CCCCCC1=NCCCn1cnc2c1c(=O)n(C)c(=O)n2C,i
Cn1ccc2c(C(=O)NCCc3cnc[nH]3)nc(-c3ccc(N4CCOCC4)cc3)cc21,i
CCCc1cc(=O)n2[nH]c(NC(=O)C(C)C)nc2n1,i
O=C(NC1CC(=O)N(CCCc2ccccc2)C1)c1ccc2c(c1)OCO2 (stereo unspecified),i
Oc1ccccc1CN1CCNc2cc(Nc3ccccc3)ncc2C1,i
C[C@@H]1CN(C(=O)c2ccc(C(F)(F)F)cc2)C[C@@]1(O)C1CC1,i
Cc1cc(F)ccc1NC(=O)C1CCN(c2nc3ccccc3o2)CC1,i
CCCCNC(=O)c1ccc(NC(=O)Nc2ccccc2)cc1,i
COc1ccc2c(c1)CCCN2C(=O)c1cc2cc(Cl)ccc2nc1C,i
O=C(NC1(C(F)(F)F)C(=O)Nc2c1c(=O)[nH]c(=O)n2Cc1ccccc1)C1CCCCC1 (stereo unspecified),i
Cc1cc(C[C@@H]2COC[C@@H]2NC(=O)c2cc(-c3ccccc3O)n[nH]2)on1,i

# Assay outcomes deposited in PubChem BioAssay by National Center for Advancing Translational Sciences (NCATS).
